# TIM10 inh = inhibits growth of TIM10 yeast strain. S. cerevisiae TIM10 strain growth, BacTiter-Glo luminescence, 24 h. inhibition, % at 10 µM. 1.4% of 330,000 active;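 active = inhibition of 40% or more at the single tested concentration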;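 note: wild-type TIM10 isogenic control strain grown at permissive 25 °C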
# PfHsp90 set2 = growth inhibition of yeast expressing Plasmodium Hsp90 | S. cerevisiae expressing PfHsp90, BacTiter-Glo ATP, 48 h; yeast lacking PDR1 and PDR3 efflux regulators | inhibition, % at 9.4 µM | 0.32% of 310,000 active;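 active = every replicate shows inhibition above about 80%, whatever the replicate mean, limit read from the data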;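 note: 0% = DMSO neutral controls and 100% = 20 µM radicicol positive controls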
# NALP3 yeast inh = inhibitors of NALP3 inflammasome in yeast; 0.39% of 330,000 active; Yeast reconstituted NLRP3/ASC/caspase-1, beta-gal luminescence, 24 h; AID 2825; inhibition, % at 10 µM;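 active = inhibition of 50% or more; inactive = inhibition below 50%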;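 note: plate controls were induced DMSO wells for no effect and uninduced yeast grown without galactose for full effect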
# tim23-1 inh = growth inhibitors of tim23-1 mutant yeast. S. cerevisiae tim23-1 growth, BacTiter-Glo luminescence, 24 h. inhibition, % at 20 µM. 1.3% of 330,000 active. AID 463212;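 active = growth inhibition of the mutant yeast at or above 50%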;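 note: temperature-sensitive mutant grown at 25 °C; plate controls were DMSO-treated mutant yeast for no effect and medium wells lacking yeast for full effect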
# SKKanGAS inh = SKKanGAS growth inhibition | S. pyogenes SKKanGAS, kanamycin growth, BacTiter-Glo, 6 h | inhibition, % at 7.5 µM | 1.3% of 300,000 active;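 active = mean replicate score, as percent of positive control median, at least 50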;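 note: strain carries kanamycin resistance gene driven by streptokinase promoter and grows in 40 µg/ml kanamycin; loss of luminescence reflects streptokinase promoter inhibition or plain growth inhibition; 0% = median of DMSO wells and 100% = positive control at its reference dose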
# tim10-1 inh = growth inhibitors of tim10-1 mutant yeast. S. cerevisiae tim10-1 ts strain growth, BacTiter-Glo, 24 h. inhibition, % at 20 µM. 2.2% of 330,000 active;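 active = inhibition of at least 40%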;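 note: mutant grown at 25 °C; 0% = DMSO wells with yeast and 100% = wells holding no yeast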
# tim10-1 conf = tim10-1 yeast growth inhibition, confirmed; 56% of 7,400 active; AID 463213; inhibition, % at 20 µM; shares compounds with tim10-1 inh; S. cerevisiae tim10-1 ts strain growth, BacTiter-Glo, 24 h;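 active = inhibition of yeast growth at or above a set limit in either of two repeat tests at 20 µM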;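 note: tim10-1 mutant grown at permissive 25 °C to find synthetic lethal compounds; 0% = DMSO yeast wells and 100% = medium wells without yeast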
# TIM10 conf = TIM10 yeast growth inhibition, confirmed | 63% of 4,600 active | shares compounds with TIM10 inh | S. cerevisiae tim10 strain growth, BacTiter-Glo luminescence, 24 h | inhibition, % at 10 µM;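 active = inhibition of yeast growth at or above a set limit in either of two replicates at 10 µM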;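 note: this counterscreen used the strain with wild-type TIM10; 0% = yeast with DMSO and 100% = medium wells lacking yeast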
# tim23-1 conf = confirmation of tim23-1 mutant yeast growth inhibitors; shares compounds with tim23-1 inh; inhibition, % at 20 µM; 83% of 4,400 active; AID 463218; S. cerevisiae tim23-1 growth, BacTiter-Glo luminescence, 24 h;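 active = inhibition above about 39% in either of two replicate wells at 20 µM, limit read from the data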;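 note: temperature-sensitive tim23-1 mutant grown at 25 °C; 0% = DMSO wells with yeast and 100% = medium wells without yeast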
# Starred values were filed as active, the others as inactive; . = no result shown. Sampled rows, rich in hits. Any-hit rate of the full collection: about 4.6%.
SMILES,TIM10 inh,PfHsp90 set2,NALP3 yeast inh,tim23-1 inh,SKKanGAS inh,tim10-1 inh,tim10-1 conf,tim23-1 conf,others
CCC(C)c1ccc(NC(=S)NCc2cccs2)cc1 (stereo not given),53.5*,.,22.0,53.0*,0.4,55.7*,54.8*,54.8*,TIM10 conf=44.5*
O=C(O)C1CCCCC1C(=O)Nc1cccc(Br)c1 (stereo not given),-9.1,12.4,8.0,9.8,.,-14.4,.,.,
Cc1ccc(S(=O)(=O)CC#CCOC(=O)c2ccc([N+](=O)[O-])cc2)cc1,30.0,.,-16.4,76.1*,3.9,59.5*,47.2*,80.6*,
C/C(=N\NC(=O)COc1ccc(C(C)(C)C)cc1)c1cc2ccccc2o1,13.5,17.1,16.5,7.5,18.8,13.9,.,.,
COc1ccc(C(=O)O/N=C(\N)c2ccccc2)cc1,57.5*,-23.7,34.8,79.8*,-2.7,70.7*,68.0*,78.8*,TIM10 conf=56.4*
Cc1ccccc1NC(=S)NCc1ccc2[nH]c3c(c2c1)CCCC3,47.1*,-30.3,22.5,55.6*,9.5,48.5*,30.2,48.2*,TIM10 conf=43.4*
CSc1n[nH]c2nc3c(c(=O)n12)C1(CCCC1)Cc1ccccc1-3,38.9,14.0,-46.4,52.7*,8.7,47.9*,50.7*,55.1*,
COc1ccc(/C(O)=C2/C(=O)C(=O)N(c3ccccn3)C2c2ccc(OC)cc2)cc1 (stereo not given),-17.1,2.0,-4.2,-3.5,-5.0,0.0,.,.,
COc1ccc(/C=C/C(=O)c2cc(F)ccc2OC(=O)c2ccc(OC)c(OC)c2)cc1OC,53.6*,5.5,15.4,52.4*,0.0,50.3*,45.8*,55.9*,TIM10 conf=28.6
Cc1occc1C(=O)N/N=C/c1ccc(-c2ccccc2)cc1,42.6*,-113.1,17.6,63.4*,55.2*,58.7*,56.4*,56.9*,TIM10 conf=41.0*
CCCCOc1ccc(/C=C/C(=O)N(CC)CC(=O)Nc2ccc3c(c2)OCCO3)cc1OC,-0.2,17.1,-0.8,16.1,-5.9,6.1,.,.,
O=C(C1CCCN(c2ncnc3c2nc2n3CCCCC2)C1)N1CCN(c2ccccc2F)CC1 (stereo not given),12.8,1.0,13.2,23.3,8.4,31.7,.,.,
COc1ccc(NC(=O)/C(Cl)=C(/Cl)S(=O)Cc2ccc(Cl)cc2)cn1 (stereo not given),67.0*,106.5*,11.8,72.6*,.,49.5*,45.5*,68.0*,TIM10 conf=90.3*
CCCOc1ccc(C(=O)Nc2ccc(Cl)cn2)cc1,-14.2,3.3,35.6,5.7,-17.6,-6.5,.,.,
CC(C)[C@H](NC(=O)c1ccc(Cl)cc1)C(=O)OCC(=O)N1CCN(c2ccccc2)CC1,-0.6,.,8.1,9.2,.,5.6,.,.,
Cc1sc2nc(C3CC3)nc(SCC(=O)N3CCc4ccccc4C3)c2c1C,22.8,.,0.5,29.5,24.8,37.8,.,.,
Cc1ccc(OCC(=O)N/N=C/c2ccc([N+](=O)[O-])o2)cc1,46.8*,6.3,14.6,50.9*,-7.3,43.7*,47.3*,-10.9,TIM10 conf=50.1*
CC(C)(C)c1ccc(C(=O)O/N=C(\N)c2ccccc2)cc1,82.5*,7.1,40.0,83.5*,-5.7,57.2*,45.0*,78.5*,TIM10 conf=91.8*
Oc1ccccc1N=Cc1c(O)ccc2ccccc12,37.6,-15.6,28.1,66.1*,19.7,41.9*,29.6,78.5*,
Cc1nc(NS(=O)(=O)c2ccc(Br)cc2)c2c3c(sc2n1)CCC3,19.9,-14.7,10.4,32.4,43.7,13.9,.,.,
Cn1cccc1/C=N/n1c(-c2ccc(C(C)(C)C)cc2)n[nH]c1=S,37.2,.,19.9,53.7*,-0.4,44.0*,28.6,48.5*,
N/C(=N\OC(=O)COc1cc(Cl)c(Cl)cc1Cl)c1ccccn1,27.8,-13.0,39.8,16.7,-6.3,34.8,.,.,
COc1ccc(/C=N/n2c(C3CCCCC3)n[nH]c2=S)c(OC)c1,28.7,-7.7,14.1,58.3*,-1.8,40.5*,19.8,48.4*,
O=C(CSCc1ccc(F)cc1)N1CCN(c2ccccc2)CC1,2.2,9.3,19.7,21.1,-4.2,30.1,.,.,
N#CC(c1ccc(Cl)cc1)c1ccc2c(C(F)(F)F)cc(C(F)(F)F)nc2n1 (stereo not given),64.0*,-12.4,19.7,61.7*,38.4,71.2*,48.5*,60.2*,TIM10 conf=53.8*
SMILES,TIM10 inh,PfHsp90 set2,NALP3 yeast inh,tim23-1 inh,SKKanGAS inh,tim10-1 inh,tim10-1 conf,tim23-1 conf,others
Cc1cc(C)nc(N/N=C/c2ccccc2OCc2ccccc2)n1,30.7,22.5,30.8,24.6,1.2,32.3,.,.,
CSc1ccc(CN(C)C(=O)c2cccc(S(=O)(=O)N3CCN(Cc4ccccc4)CC3)c2)cc1,11.0,3.4,19.0,20.8,-4.0,23.2,.,.,
O=C(Nc1c(-c2ccccc2)nc2ccccn12)c1cccs1,3.7,.,2.5,-1.1,1.6,3.0,.,.,
N/C(=N\OC(=O)c1ccc2ccccc2c1)c1ccncc1,38.2,-72.8,1.4,51.0*,-17.2,65.0*,55.2*,54.9*,
Cc1csc(NC(=O)c2oc3ccccc3c2C)n1,-5.5,.,13.2,20.9,-4.9,-19.4,.,.,
CCSc1ccccc1C(=O)n1nnc2ccccc21,39.4,7.8,-23.4,58.6*,.,54.6*,48.9*,70.3*,
CCc1cccc(NC(=O)CCNS(=O)(=O)c2ccc3c(c2)oc(=O)n3C)c1,1.6,-0.8,7.9,7.7,-4.3,6.7,.,.,
O=C(Nc1nnc(-c2ccncc2)o1)c1ccccc1F,-4.8,16.6,17.4,7.9,-0.9,-6.4,.,.,
O=[N+]([O-])c1ccc(NC(=S)N2CCc3ccccc32)cc1,34.7,-7.8,31.4,54.2*,.,49.4*,41.7*,48.7*,
c1cncc(-c2nnc(-c3cccnc3)nn2)c1,36.3,.,-13.9,54.2*,17.4,50.1*,40.2*,56.0*,
CCOC(=O)c1ccc(NC(=O)CCC2COc3ccccc3O2)cc1 (stereo not given),36.4,.,14.4,53.0*,-3.8,41.1*,35.7*,47.5*,
N/C(=N\OC(=O)c1cc(-c2ccccc2)nc2ccccc12)c1cccnc1,71.1*,-5.6,-18.9,80.2*,-3.5,52.1*,66.5*,29.8,TIM10 conf=77.3*
O=C(NCCN1CCOCC1)c1ccc(=O)n(Cc2ccc(Cl)cc2)c1,-0.9,-3.3,12.4,6.3,0.7,-2.1,.,.,
Cc1c(NC(=O)C2CCCCC2)cc(C(=O)N2CCOCC2)cc1[N+](=O)[O-],-5.8,.,-1.0,-3.8,4.6,22.0,.,.,
Fc1ccc(NC(=S)Nc2nccs2)cc1,3.2,-45.1,43.0,33.8,17.8,14.3,.,.,

# Compound activity (PubChem)
